# Data: PubChem BioAssay (NCI)
# The panel holds about 79,000 compounds, 15% with a hit somewhere; the sample as a whole holds those more often. The source made the active and inactive calls. No stated cut-off is given here; in the data, active means growth inhibition above about 70%; inactive means the rest.
# Experiment: NCI Yeast Anticancer Drug Screen. Data for the sgs1 mgt1 strain (AID 161);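 further: 0% = growth of cultures given vehicle only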
# Settings: S. cerevisiae sgs1 mgt1 strain, at 50.0 µM, hits give high values
# In short: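 Growth of a repair-deficient yeast mutant was monitored after compound treatment and expressed as inhibition relative to vehicle-treated cultures.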
row,Structure (SMILES),growth inhibition
1,O=C(CCC(=O)Nc1cc(Cl)ccc1Cl)CC(=O)c1ccc([N+](=O)[O-])cc1,4.35% (inactive)
2,NC1C2CC3CC1CC(C2)O3 (stereo not given),-9.4% (inactive)
3,O=C(O)C(Br)C(Br)C(=O)Nc1cccc2ccccc12 (stereo not given),99.2% (active)
4,CC(C)[C@@]12O[C@@H]1CC13OC1[C@@H](O)CC[C@@]32O (stereo not given in full),-2.8% (inactive)
5,O=C1C=C(C2CCCCC2)C(=O)c2ccccc21,15.4% (inactive)
6,Cc1ccc(N=C(NN(C)C)C(c2ccccc2)c2ccccc2)cc1,7.95% (inactive)
7,CC(CS(C)(=O)=O)S(=O)(=O)O (stereo not given),-1.35% (inactive)
8,Cc1ccc(N=NN(C)C)cc1,-9.55% (inactive)
9,COc1cc(NC(=O)CCN2CCOCC2)c2ncccc2c1,12.8% (inactive)
10,FC(F)(F)c1cccc(C2SCc3nc4ccccc4n32)c1 (stereo not given),7.1% (inactive)
11,O=c1c(Cl)c(Cl)cnn1-c1ccc([N+](=O)[O-])cc1[N+](=O)[O-],3.05% (inactive)
12,CN(C)/C(=N\N=C(/c1ccc(Cl)cc1)N(C)C)c1ccc(Cl)cc1,1% (inactive)
13,Cc1c(C)c(C)c(CN2CC(=O)c3ccccc3C2=O)c(C)c1C,4% (inactive)
14,C[n+]1nc([O-])oc1-c1ccccc1,11.4% (inactive)
15,Cc1[nH]c2ccccc2c1-c1cc(-c2cc(-c3c(C)[nH]c4ccccc34)nc(N)n2)nc(N)n1,-25.8% (inactive)
16,COc1cccc(/C=C2\C(=O)N(C(=O)Cc3ccccc3)N=C2C)c1,-34.8% (inactive)
17,OCCOc1ccc(OCCO)cc1,-8.95% (inactive)
18,CCCCNC(C)=O,-18.5% (inactive)
19,OC(Cc1cccnc1)(c1ccccc1)c1ccccc1,-16.7% (inactive)
20,COC(=O)C1(CCSc2ccccc2)CCCC1=O (stereo not given),14.8% (inactive)

row,Structure (SMILES),growth inhibition
1,CCCCN(CCCC)C(=N)c1cccc(OC)c1,-7.35% (inactive)
2,O=[N+]([O-])c1ccc(N/N=C2\C=C(c3ccccc3)C(c3ccccc3)C2)c([N+](=O)[O-])c1 (stereo not given),-9.25% (inactive)
3,S=C(Nc1ccccc1)N1N=C2c3ccccc3CC[C@H]2[C@@H]1c1ccccc1,-37.5% (inactive)
4,CCCCCCCCCCCCCCCCNc1nc(=O)n(C2CC(O)C(COP(=O)(O)OC3CC(n4cc(F)c(=O)[nH]c4=O)OC3CO)O2)cc1F (stereo not given),-25.9% (inactive)
5,COc1cc2c(SCCN(C)C)nc3ccccc3c2c2ccccc12,90.8% (active)
6,C=C(C)CBr,-5.95% (inactive)
7,O=C1Cn2c(cc(=O)c3ccccc32)O1,5.9% (inactive)
8,CC1=CC(=O)C(c2ccccc2)CC1 (stereo not given),14.8% (inactive)
9,CC(C#N)(CCl)OS(=O)(=O)CCCl (stereo not given),6.4% (inactive)
10,Cc1ccc(NC(=O)CCC(=O)C2Cc3ccccc3C2=O)cc1C (stereo not given),-5.05% (inactive)
11,CCOC(=O)c1ccc(NC(=O)Oc2ccc(SC)cc2)cc1,0.4% (inactive)
12,O=[N+]([O-])Cc1ccc(Cl)cc1,13.1% (inactive)
13,CCOc1ccc2nc(NC(=O)C(=O)C(C(=O)c3ccccc3F)C3OC(=O)c4ccccc43)sc2c1 (stereo not given),2.65% (inactive)
14,Nc1cccc2nsnc12,-42.2% (inactive)
15,CCOC(=O)C[N+]1(C)CCC(O)CC1 (stereo not given),-2.55% (inactive)
16,C/C=C\C(=O)OCC(C)COC(=O)/C=C/C (stereo not given),4.9% (inactive)
17,O=c1c2ccccc2c2ccccc2n1C(c1ccccc1)c1ccccc1,3.25% (inactive)
18,CC(C)C(=O)Nc1ccc([N+](=O)[O-])cc1,10.8% (inactive)
19,Oc1c2cccc1Cc1cccc3c1OCCOCCOCCOCCOc1c(cccc1Cc1cccc(c1O)C3)C2,9.45% (inactive)
20,CCN(CC)Cc1ncccc1O,-22.4% (inactive)

# Experiment: NCI Yeast Anticancer Drug Screen. Data for the cln2 rad14 strain (AID 165);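 further: 0% = growth equal to vehicle treated cultures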
# Settings: S. cerevisiae cln2 rad14 strain, at 50.0 µM, hits give high values
# In short: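 Readout is yeast growth inhibition versus vehicle-treated controls, using a strain with cln2 and rad14 alterations exposed to compound.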
row,Structure (SMILES),growth inhibition
1,O=C(CCC(=O)Nc1cc(Cl)ccc1Cl)CC(=O)c1ccc([N+](=O)[O-])cc1,13.8% (inactive)
2,NC1C2CC3CC1CC(C2)O3 (stereo not given),-68.5% (inactive)
3,O=C(O)C(Br)C(Br)C(=O)Nc1cccc2ccccc12 (stereo not given),99.2% (active)
4,CC(C)[C@@]12O[C@@H]1CC13OC1[C@@H](O)CC[C@@]32O (stereo not given in full),-27.9% (inactive)
5,O=C1C=C(C2CCCCC2)C(=O)c2ccccc21,18.3% (inactive)
6,Cc1ccc(N=C(NN(C)C)C(c2ccccc2)c2ccccc2)cc1,-18.9% (inactive)
7,CC(CS(C)(=O)=O)S(=O)(=O)O (stereo not given),-0.3% (inactive)
8,Cc1ccc(N=NN(C)C)cc1,-2.6% (inactive)
9,COc1cc(NC(=O)CCN2CCOCC2)c2ncccc2c1,-29.4% (inactive)
10,FC(F)(F)c1cccc(C2SCc3nc4ccccc4n32)c1 (stereo not given),0.45% (inactive)
11,O=c1c(Cl)c(Cl)cnn1-c1ccc([N+](=O)[O-])cc1[N+](=O)[O-],-4.25% (inactive)
12,CN(C)/C(=N\N=C(/c1ccc(Cl)cc1)N(C)C)c1ccc(Cl)cc1,-24.9% (inactive)
13,Cc1c(C)c(C)c(CN2CC(=O)c3ccccc3C2=O)c(C)c1C,14.1% (inactive)
14,C[n+]1nc([O-])oc1-c1ccccc1,-3.65% (inactive)
15,Cc1[nH]c2ccccc2c1-c1cc(-c2cc(-c3c(C)[nH]c4ccccc34)nc(N)n2)nc(N)n1,3.05% (inactive)
16,COc1cccc(/C=C2\C(=O)N(C(=O)Cc3ccccc3)N=C2C)c1,-0.45% (inactive)
17,OCCOc1ccc(OCCO)cc1,-39.7% (inactive)
18,CCCCNC(C)=O,-21.6% (inactive)
19,OC(Cc1cccnc1)(c1ccccc1)c1ccccc1,-21.5% (inactive)
20,COC(=O)C1(CCSc2ccccc2)CCCC1=O (stereo not given),5.05% (inactive)

row,Structure (SMILES),growth inhibition
1,CCCCN(CCCC)C(=N)c1cccc(OC)c1,-15.3% (inactive)
2,O=[N+]([O-])c1ccc(N/N=C2\C=C(c3ccccc3)C(c3ccccc3)C2)c([N+](=O)[O-])c1 (stereo not given),23.1% (inactive)
3,S=C(Nc1ccccc1)N1N=C2c3ccccc3CC[C@H]2[C@@H]1c1ccccc1,-1% (inactive)
4,CCCCCCCCCCCCCCCCNc1nc(=O)n(C2CC(O)C(COP(=O)(O)OC3CC(n4cc(F)c(=O)[nH]c4=O)OC3CO)O2)cc1F (stereo not given),0.95% (inactive)
5,COc1cc2c(SCCN(C)C)nc3ccccc3c2c2ccccc12,87.8% (active)
6,C=C(C)CBr,5.35% (inactive)
7,O=C1Cn2c(cc(=O)c3ccccc32)O1,-9.35% (inactive)
8,CC1=CC(=O)C(c2ccccc2)CC1 (stereo not given),-32.7% (inactive)
9,CC(C#N)(CCl)OS(=O)(=O)CCCl (stereo not given),16.9% (inactive)
10,Cc1ccc(NC(=O)CCC(=O)C2Cc3ccccc3C2=O)cc1C (stereo not given),21.3% (inactive)
11,CCOC(=O)c1ccc(NC(=O)Oc2ccc(SC)cc2)cc1,8.95% (inactive)
12,O=[N+]([O-])Cc1ccc(Cl)cc1,-33% (inactive)
13,CCOc1ccc2nc(NC(=O)C(=O)C(C(=O)c3ccccc3F)C3OC(=O)c4ccccc43)sc2c1 (stereo not given),22.6% (inactive)
14,Nc1cccc2nsnc12,30.1% (inactive)
15,CCOC(=O)C[N+]1(C)CCC(O)CC1 (stereo not given),-0.45% (inactive)
16,C/C=C\C(=O)OCC(C)COC(=O)/C=C/C (stereo not given),9.4% (inactive)
17,O=c1c2ccccc2c2ccccc2n1C(c1ccccc1)c1ccccc1,-12.6% (inactive)
18,CC(C)C(=O)Nc1ccc([N+](=O)[O-])cc1,9.4% (inactive)
19,Oc1c2cccc1Cc1cccc3c1OCCOCCOCCOCCOc1c(cccc1Cc1cccc(c1O)C3)C2,13.8% (inactive)
20,CCN(CC)Cc1ncccc1O,-2.25% (inactive)
